# Compounds with a hit are over-represented: about 4.5% of the library has one in this group of screens.
# ssDAF12 agonist – activates DAF-12 receptor from parasite S. stercoralis; HEK293 ssDAF-12/GRIP1 lit1-tk-luc reporter, luminescence; % of 3 µM dafachronic acid response; 370,000 tested, 1% active; activation, % at 6.8 µM; AID 652126;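 active = activation above the mean over all tested compounds plus 3 SD, cut at about 0.9% in these data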;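 also: 0% = DMSO-only wells and 100% = 3 µM delta7-dafachronic acid wells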
# hgDAF12 agonist – agonists of H. glycines DAF-12 nuclear receptor. HEK293 GAL4-hgDAF12 UAS-luciferase reporter, agonist luminescence; normalized to butyrate control. activation, % at 6.8 µM. 370,000 tested, 1.8% active. AID 687014;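 active = activation above a cutoff set at the mean of all screened compounds plus 3 SD, cut at about 10% in these data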;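 also: 0% = DMSO wells and 100% = sodium butyrate wells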
# hcDAF12 agonist – H. contortus DAF-12 activation, primary screen | 370,000 tested, 1.4% active | AID 652067 | HEK293 hcDAF-12 lit1-tk-luc reporter, luminescence; 0% DMSO, 100% Δ7-dafachronic acid | activation, % at 6.8 µM;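 active = activation above the mean of all tested compounds plus 3 SD, cut at about 5.5% in these data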;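 also: 100% = response to 3 µM Δ7-dafachronic acid high control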
# DAX1 inh-1 – inhibitors of DAX1 repression of SF-1 activated StAR promoter. HEK293T StAR-luciferase reporter, SF-1/DAX-1 repression relief. 370,000 tested, 1.1% active. AID 652010. inhibition, % at 6.8 µM;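 active = inhibition above the mean over all tested compounds plus 3 SD, cut at about 3.6% in these data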;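 also: 0% = DAX-1 cells with DMSO and 100% = cells lacking DAX-1 with DMSO; higher inhibition means more luminescence from relief of DAX-1 repression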
# DAX1 inh-2 – inhibits human nuclear receptor DAX1; P51843; HEK293 Gal4-DAX1 luciferase reporter, luminescence; inhibition, % at 6.75 µM; 340,000 tested, 0.99% active; AID 504766;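 active = inhibition above the mean over all tested compounds plus 3 SD, cut at about 4.2% in these data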;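 also: 0% = DAX1-transfected cells with DMSO and 100% = empty-vector control cells with DMSO; inhibition shows as a rise in luminescence from relieved DAX1 repression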
# Target sequence (P51843 207-470 limits assumed): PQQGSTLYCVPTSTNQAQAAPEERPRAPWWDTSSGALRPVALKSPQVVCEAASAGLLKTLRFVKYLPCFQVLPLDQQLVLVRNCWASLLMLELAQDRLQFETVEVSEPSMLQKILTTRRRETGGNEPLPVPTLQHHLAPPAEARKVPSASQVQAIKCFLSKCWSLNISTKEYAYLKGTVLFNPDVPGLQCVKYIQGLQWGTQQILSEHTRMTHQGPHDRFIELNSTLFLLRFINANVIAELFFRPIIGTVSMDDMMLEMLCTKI
# GAA850 FXN act – increases GAA850 frataxin promoter reporter activity; HEK293 lucGAA850 FXN promoter luciferase reporter, 24 h; percent of 10 µM SAHA response; activation, % at 6 µM; 360,000 tested, 0.56% active;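 active = activation above the average of all compounds screened plus 3 SD, cutoff fixed separately per campaign, cut at about 7.5% in these data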;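 also: 0% = DMSO wells and 100% = 10 µM SAHA wells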
# DAX1 conf – confirmation of human DAX1 (NR0B1) inhibitors; shares compounds with DAX1 inh-1; 2,400 tested, 87% active; AID 652134; inhibition, % at 6.8 µM; HEK293T StAR-promoter luciferase reporter, SF-1/DAX-1 repression;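 active = inhibition above the average of every tested compound plus 3 SD, cut at about 3.8% in these data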;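 also: 0% = DAX-1 cells with DMSO and 100% = no DAX-1 control cells with DMSO; active compounds raise luminescence by relieving repression of the StAR reporter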
# SF1 AF2mut Luc – nonselective inhibitor or artifact in SF-1 mutant DAX1 counter-screen; AID 652136; 2,400 tested, 78% active; inhibition, % at 6.8 µM; shares compounds with DAX1 inh-1; HEK293 StAR-luciferase, SF-1 AF2 mutant, luminescence;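 active = inhibition above the mean of all tested compounds plus 3 SD, cut at about 3% in these data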;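 also: 0% = DAX-1 transfected cells with DMSO and 100% = cells without DAX-1 with DMSO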
# LXR ag – counter-screen for hcDAF-12 agonists: agonists of human LXR-beta. shares compounds with hcDAF12 agonist. AID 743027. activation, % at 6.8 µM. HEK293 Gal4-LXR tk-luc reporter, luminescence, 24 h; normalized: DMSO 0%, positive control 100%. 3,400 tested, under 10 active;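 active = mean percent activation of the reporter above a cutoff set as the average over tested compounds plus their standard deviation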
# Target sequence (P55055 whole entry, looked up, the tested form may be a part): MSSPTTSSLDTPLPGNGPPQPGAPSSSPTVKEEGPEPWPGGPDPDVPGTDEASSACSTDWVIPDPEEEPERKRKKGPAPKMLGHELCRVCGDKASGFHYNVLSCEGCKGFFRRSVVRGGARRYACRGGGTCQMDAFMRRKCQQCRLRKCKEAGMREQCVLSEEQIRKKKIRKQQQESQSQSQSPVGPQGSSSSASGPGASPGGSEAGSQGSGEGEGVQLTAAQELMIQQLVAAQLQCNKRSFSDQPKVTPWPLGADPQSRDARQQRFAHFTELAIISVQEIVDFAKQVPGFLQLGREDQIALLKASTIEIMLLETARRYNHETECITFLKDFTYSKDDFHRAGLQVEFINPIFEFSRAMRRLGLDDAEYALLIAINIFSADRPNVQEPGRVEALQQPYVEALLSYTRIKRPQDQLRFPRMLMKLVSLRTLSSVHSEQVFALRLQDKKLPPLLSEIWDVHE
# hcDAF12 ag – hcDAF-12 agonism, confirmation assay; shares compounds with hcDAF12 agonist; HEK293 hcDAF-12 lit1-tk-luc reporter, luminescence; % of Δ7-dafachronic acid response; activation, % at 6.8 µM; 3,400 tested, 61% active;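 active = mean activation across triplicate tests above the threshold derived from the earlier primary screen, cut at about 5.5% in these data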;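 also: 0% = DMSO only wells and 100% = 3 µM Δ7-dafachronic acid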
# hgDAF12 conf – hgDAF-12 agonism, confirmation assay; shares compounds with hgDAF12 agonist; HEK293 GAL4-hgDAF12 luciferase reporter, agonist mode; percent of butyrate response; activation, % at 6.8 µM; 3,300 tested, 80% active; AID 743050;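 active = mean activation over triplicate wells above the hit cutoff derived from the earlier primary screen, cut at about 11% in these data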;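 also: 0% = DMSO low control and 100% = 2 mM sodium butyrate high control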
# LXRb DAF12 ctr – counter-screen for DAF-12 agonists: agonists of human LXR-beta. activation, % at 6.8 µM. AID 743051. 3,300 tested, under 10 active. shares compounds with hgDAF12 agonist. HEK293 Gal4-LXR luciferase reporter, 24 h;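 active = mean activation of the triplicate above a set limit carried over from the primary screen, none filed active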
# Starred values were filed as active, the others as inactive; . = no result shown.
SMILES,ssDAF12 agonist,hgDAF12 agonist,hcDAF12 agonist,DAX1 inh-1,DAX1 inh-2,GAA850 FXN act,DAX1 conf,SF1 AF2mut Luc,hgDAF12 conf,LXRb DAF12 ctr,others
O=S(=O)(c1cccc2cccnc12)N1CCc2ccccc21,-2,1,0,0,0,0,.,.,.,.,
Cc1occc1C(=O)Nc1ccc2c(c1)OCCO2,-1,6,2,2,4,1,.,.,.,.,
COC(=O)C1CN(C2CCCC2)CCS(=O)(=O)N1Cc1cn(Cc2ccccc2)nn1 (configuration not stated),-2,2,0,0,.,.,.,.,.,.,
COC(=O)C1CN(Cc2ccc(Cl)cc2)CCS(=O)(=O)N1Cc1cn(Cc2ccccc2)nn1 (configuration not stated),-1,0,-1,-1,.,.,.,.,.,.,
Cc1ccnc(NC(=O)/C=C/c2ccccc2[N+](=O)[O-])c1,1.8*,21*,9.3*,5.0*,.,.,14*,8.1*,20*,1,LXR ag=2;hcDAF12 ag=8.3*
CCN1CCCCC(NC(C)=O)C1=O (configuration not stated),-1,0,-3,-1,.,.,.,.,.,.,
C=CC(=O)NC1CCCCN(C(C)C)C1=O (configuration not stated),-1,0,-1,0,.,.,.,.,.,.,
Cc1ccc(N=C/C(C(=O)C(F)(F)F)=C(\O)c2ccco2)cc1Cl,1.4*,16*,18*,5.2*,2,6,16*,8.7*,.,.,LXR ag=1;hcDAF12 ag=10*
COCCCn1c(=O)/c(=C/c2ccccc2OC(F)F)s/c1=C(\C#N)C(=O)NCCOC,-2,2,0,-1,0,3,.,.,.,.,
Cc1ccc(Cc2c(-c3ccc(Br)cc3)nc3cc(C)ccn23)cc1,0,14*,4,7.5*,4,3,3.7*,2,1,0,
COC(=O)C1CCN(C(=O)CCn2nnc(-c3cccs3)n2)CC1,-1,4,-1,0,.,.,.,.,.,.,
O=C(NN=C1CCCCCC1)c1cccs1,1,25*,8.0*,13*,3,2,1,1,6,0,LXR ag=0;hcDAF12 ag=2
C[C@H]1COc2cc(Br)ccc2S(=O)(=O)N1Cc1cn(Cc2ccco2)nn1,0,-2,-3,0,.,.,.,.,.,.,
COc1ccc2c(=O)c(-c3ccccc3)coc2c1,0,21*,6.8*,6.2*,2,3,12*,8.2*,17*,1,LXR ag=1;hcDAF12 ag=5
CCS(=O)(=O)N1CCC(N2CCC(C)CC2)CC1,-2,0,-1,0,2,0,.,.,.,.,
Cc1cccc(-c2noc(-c3csc([C@@H]4C[C@H](O)[C@@H](CO)O4)n3)n2)c1,1,18*,5,9.8*,.,2,16*,9.5*,20*,1,
Cc1ccc(CN2CC(C(=O)Nc3cc(C)ccn3)CC2=O)cc1 (configuration not stated),0,22*,3,11*,2,7,12*,3.1*,22*,0,
Nc1ccc(C(=O)Nc2nc3ccccc3s2)cc1,1.2*,21*,6.6*,5.3*,-2,3,5.6*,3.0*,21*,1,LXR ag=2;hcDAF12 ag=8.7*
CCOCCCNC(=O)CCC(=O)NNc1nc2ccccc2c2nc(C)nn12,-1,-2,0,0,0,0,.,.,.,.,
CCc1ccc(C2=NN(C(C)=O)C(c3ccco3)C2)cc1 (configuration not stated),0,15*,4,4.9*,3,4,9.5*,5.5*,15*,0,
O=C(CSc1nnc(SCc2cccc3ccccc23)s1)Nc1ccccc1-c1ccccc1,-1,0,-3,-2,.,.,.,.,.,.,
NC(=O)CSc1nnc(-c2ccccn2)n1Cc1ccco1,-1,1,1,0,2,-1,.,.,.,.,
Cc1ccc(O)c(-c2cc(C(=O)Nc3cccnc3)[nH]n2)c1,0,19*,2,4.8*,7.0*,5,13*,6.2*,13*,1,
COc1ccc(C(=O)NCC(=O)OCc2ccc(Br)cc2)cc1,-2,0,2,1,0,1,.,.,.,.,
N#CCCCc1cc2ccccc2cn1,-1,-2,1,1,-2,0,.,.,.,.,
SMILES,ssDAF12 agonist,hgDAF12 agonist,hcDAF12 agonist,DAX1 inh-1,DAX1 inh-2,GAA850 FXN act,DAX1 conf,SF1 AF2mut Luc,hgDAF12 conf,LXRb DAF12 ctr,others
CCN(CC)C(=O)O[C@H]1CC[C@@]23CCCN2C(=O)CCC[C@H]3[C@H]1C,-1,-1,-2,.,.,.,.,.,.,.,
O=C(COC(=O)/C=C/c1ccc2c(c1)OCO2)Nc1ccccc1,-1,3,-1,1,0,1,.,.,.,.,
COCC(C)NC(=O)c1noc2c1CCc1cc(OC)ccc1-2 (configuration not stated),-2,6,1,1,2,4,.,.,.,.,
CC1CCCC(C)N1C(=O)CSc1nnc(-c2cccs2)o1 (configuration not stated),0,18*,5,4.7*,2,4,11*,8.0*,17*,1,
CCc1sc(C(=O)Nc2ncccc2O)cc1C,1.0*,22*,7.9*,22*,-2,2,15*,6.2*,26*,1,LXR ag=1;hcDAF12 ag=7.9*
CCCSc1nc2cc(C)c(C)cc2n1CC(O)CO (configuration not stated),-1,4,0,0,-1,2,.,.,.,.,
Cc1ccsc1/C=N/Nc1cccc(C(=O)O)c1,1,17*,10*,11*,-8,3,19*,11*,.,.,LXR ag=2;hcDAF12 ag=19*
